High-throughput results from PubChem BioAssay.
Tgondii IFNg = inhibitors of Toxoplasma gondii growth with IFN-gamma. AID 1259416. 3.8% of 69,000 active. activity change, negative = inhibition, % (concentration not given with the values). Toxoplasma gondii growth in IFN-gamma-treated host cells; active compounds read low; in the data active means activity change below about -70%, passing the limit was not always enough;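 further: host cells are HeLa cells infected with Toxoplasma gondii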
Numbers without * were called inactive. Shown is part of a subset that was picked to be rich in hits.

SMILES | Tgondii IFNg
Cc1cccc(-c2nc(Cn3nnc(C(=O)NCc4ccc5c(c4)OCO5)c3C)c(C)o2)c1 | -95*
Cc1ccccc1-c1ccc2c(c1)O[C@H](CN(C)C(=O)Nc1ccc(C(F)(F)F)cc1)[C@H](C)CN([C@H](C)CO)S2(=O)=O | -23
CCN(CC)c1ncnc2c1cnn2CC(=O)NCc1ccc2c(c1)OCO2 | -64
CCOCC(=O)N1C[C@@H]2CN(c3ncccn3)CC[C@H]2C1 | 24
CCN(CC)c1ncnc2c1cnn2CC(=O)NCc1ccc(F)c(Cl)c1 | -28
Clc1ccc(C(Cn2ccnc2)OCc2c(Cl)cccc2Cl)c(Cl)c1 (configuration not stated) | -70
C=CC(=O)NCc1ccccc1 | 11
O=C(c1nc2sccn2c1CN1CCN(Cc2ccccc2)CC1)N1CCCCCCC1 | -9
Nc1nnc(SCc2cc(F)cc3c2OCOC3)s1 | -27
CCOc1ccc(C(=O)Nc2ccc(-c3nc(Cn4cccn4)c(C)o3)cc2)cc1 | -99*
COc1ccc(-n2c(SCC#N)nnc2-c2cccnc2)cc1 | -46
CCc1cccc(NC(=O)CN2C(=O)CCc3cc(S(=O)(=O)N4CCC(C)CC4)ccc32)c1 | -127*
CN1CCN(CCC=C2c3ccccc3Sc3ccc(S(=O)(=O)N(C)C)cc32)CC1 | 78
O=S(=O)(Oc1ccc(-c2csnn2)cc1)c1ccc(F)c(Cl)c1 | -42
COc1cccc(CNC(=O)c2c(O)c3cccnc3n(-c3cccc(F)c3)c2=O)c1 | -98*
CO[C@H]1CCN(C(=O)c2ccn(C)n2)C[C@@H]1Cc1cccc(C)c1 | -3
O=S(=O)(CCN(CCS(=O)(=O)c1ccccc1)c1ncccn1)c1ccccc1 | -13
O=C(c1ccccc1)c1c(Cl)cc(C(F)(F)F)cc1Cl | -3
COc1ccc(-c2cc(N)n(C)n2)cc1 | 111
COc1cccc(C(=O)N2CCC3(CC2)CC(OCC2CC2)CO3)c1 (configuration not stated) | -3
COc1ccc(C(=O)N2CCc3c([nH]c4ccccc34)C2c2ccc(F)cc2)cc1OC (configuration not stated) | -32
COC(=O)c1c(C)oc(C)c1S(=O)(=O)N1CCC(O)(c2ccc(Cl)cc2)CC1 | -30
O=C(c1cc2cccnc2n(Cc2ccc(F)cc2)c1=O)N1CCN(c2ccccc2Cl)CC1 | -84*
CCN1CCC2(CN(C(=O)N(C)C)CC23CCN(C(=O)Cc2cccs2)CC3)C1=O (configuration not stated) | 4
CC1(C)NC(=O)N(Cc2ccc(NC(=O)c3cccc(Cn4cncn4)c3)cc2)C1=O | 27
SMILES | Tgondii IFNg
O=c1[nH]cnc2c1ncn2[C@H]1CC[C@@H](CO)O1 | 9
CCOCCN1CC[C@@H]2C[C@@H](C(=O)N3CCCCO3)O[C@@H]2C1 | -2
CNC(=O)CN1CCC2(CCCN(c3ncccn3)C2)CC1 | -38
Cc1cc(C)n(Cc2nc(-c3ccc(NC(=O)Cc4ccccc4F)cc3)oc2C)n1 | -8
Cc1ccc(C2(O)CCN(C(=O)c3n[nH]c4c3CCC4)CC2)nc1 | 8
CO[C@H]1C=CO[C@@]2(C)Oc3c(C)c(O)c4c(O)c(c(/C=N/N5CCN(C6CCCC6)CC5)c(O)c4c3C2=O)NC(=O)/C(C)=C\C=C[C@H](C)[C@H](O)[C@@H](C)[C@@H](O)[C@@H](C)[C@H](OC(C)=O)[C@@H]1C | -12
O=C(c1ccncn1)N1CCOc2c(O)cc(-c3nc4ccccc4s3)cc2C1 | -13
CC(=O)N1CCN(c2ccc3ccc(C(=O)NCCc4ccccc4)cn23)CC1 | 13
CC(C)NC(=O)C1Cn2ccnc2C2(CCN(C(=O)c3ccc[nH]3)CC2)O1 (configuration not stated) | 2
CCN(CC)C(=O)c1cccnc1 | 11
CC(=O)OCC(=O)[C@@]1(OC(C)=O)[C@@H](C)CC2C3C[C@H](F)C4=CC(=O)C=C[C@]4(C)[C@@]3(F)[C@@H](O)C[C@@]21C (some centres not stated) | 6
O=C(COc1cccc(-n2cnnc2)c1)N1CCOCC1 | -85*
CCOC(=O)c1noc2nc(C)n(Cc3nc(-c4ccc(OCC)cc4)oc3C)c(=O)c12 | 99
C=CCNc1nc(NCC=C)nc(N2CCN(C(c3ccc(F)cc3)c3ccc(F)cc3)CC2)n1 | -72*
CC(=O)OC(C)C1CCC2C3CC[C@H]4CC(=O)CCC4(C)C3CCC12C (some centres not stated) | -97*
COC(=O)Nc1nc2ccc(C(=O)c3ccccc3)cc2[nH]1 | -79*
Cc1occc1C(=O)N1CC[C@H](OCC2CC2)[C@@H](Cc2ccccc2)C1 | 6
CN(Cc1nccn1C)C(=O)c1cccc(NCc2cccs2)c1 | 32
Cc1nnc(SCC(=O)N2CCc3[nH]c4ccc(F)cc4c3C2)o1 | -7
CCn1c(C2CCCN(Cc3ccc(-c4ccn[nH]4)s3)C2)nn(C)c1=O (configuration not stated) | 1
O=C(c1cccnc1)N1CC[C@@H](OCC2CC2)[C@@H]1Cc1ccccc1 | 87
COCCn1nnnc1C(c1cccs1)N1CCN(c2cc(C)ccc2C)CC1 (configuration not stated) | -95*
Cn1c(CCNC(=O)c2cc(=O)[nH]c(-c3ccccc3)n2)nc2ccccc21 | 14
C=CC(=O)Nc1cccc(Nc2nc(Nc3ccc(Oc4ccnc(C(=O)NC)c4)cc3)ncc2F)c1 | -78*
C[C@@]1(F)[C@H](O)[C@@H](CO)O[C@H]1n1ccc(N)nc1=O | 9
SMILES | Tgondii IFNg
O=C(O)c1cccc(CC2CCN(C(=O)Cc3cccnc3)CC2)c1 | -51
CC(=O)N1CCC(C(=O)NCc2ccccc2)(N(C(=O)c2ccc(C)cc2)c2ccc(C(C)C)cc2)CC1 | -98*
COc1cccc(-c2nc3c(s2)CN(S(=O)(=O)c2ccc(C(C)C)cc2)CC3)c1 | -37
Cl/C(=C\n1cncn1)c1ccc(Cl)cc1Cl | -59
Cc1cccc(C2c3[nH]c4ccccc4c3CCN2C(=O)c2ccccc2Cl)c1 (configuration not stated) | -110*
COc1cccc(-c2nnc(-c3ccccc3NC(=O)c3ccc(C(F)(F)F)cc3)o2)c1 | -1
COCCN(C[C@H]1[C@H](c2ccccc2)[C@H](CO)N1C(C)=O)C(=O)c1cccnc1 | 1
COc1ccc2c(c1)N(C[C@H](C)CN(C)C)c1ccccc1S2 | 29
O=C(N[C@H]1C=C[C@@H](CC(=O)N2CCC(Cc3ccccc3)CC2)O[C@H]1CO)c1cnccn1 | 32
Cc1ccc(CN(C(=O)c2cccc(OCC(N)=O)c2)C2CCCC2)s1 | -16
O=c1[nH]nc(CCn2cccn2)n1CC1CCCCC1 | 2
CCn1cc(C(=O)N(C)Cc2snnc2C)c(C)n1 | 4
Cc1ccc(N2CC[C@@H](O)[C@@H]2Cc2ccccc2)nn1 | 10
COc1ccc(C)cc1NC(=O)c1c(O)c2cccnc2n(-c2ccc(F)cc2)c1=O | 78
CCOc1cc2ncc(C#N)c(Nc3ccc(F)c(Cl)c3)c2cc1NC(=O)/C=C/CN(C)C | -77*
CSc1sc(NC(=O)Nc2cccc(C(F)(F)F)c2)cc1C#N | -2
CC(C)NC(=O)N1CCN(CC2CC2)CC2(CC(=O)N(C)C2)C1 (configuration not stated) | 30
Cc1nc(-c2ccc(F)cc2)sc1CCNC(=O)c1ccc(C(F)(F)F)cc1 | -41
Cc1ccc(CN(Cc2cc3cccc(C)c3[nH]c2=O)C(=O)c2ccco2)cc1 | -79*
C=CCNc1ccccc1C(=O)NCc1cc(=O)[nH]cn1 | 10
CN(C)CC(=O)N1CCOC2(COCCN(c3cncnc3)C2)C1 (configuration not stated) | -33
COc1ccc(S(=O)(=O)N2CCc3nc(-c4ccc(C)cc4)sc3C2)cc1OC | 16
NC(=O)c1sc(-c2ccsc2)cc1NC(=O)c1cccs1 | -42
Cc1cccc(Nc2ncnc3c2cnn3-c2ccc(C)cc2C)c1 | -37
